These results are taken from the supplement of paper PMC6555819.

Holding throughout (assay): PBM binding z-score (relative to random genomic background probes); higher = stronger binding; sequences stand for … in GC…GCGATTGACAGCGTAGAATGAAGG
Test [1] deals with RARb homodimer (NR concentration 270 nM). Summed up:
(§1)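 Each nuclear receptor dimer, without ligand, was incubated for 1 h on custom Agilent 4×180K protein-binding microarrays. Binding was detected with antibodies against each partner (one per run), and scanned fluorescence was regression-normalized. The binding z-scores are referenced to random human genomic background probes.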

In test [2] the test system is RARg:RXRa (NR concentration 270 nM, RXRa partner concentration 90 nM). An outline of the steps:
as §1

For test [3], the system named is RARg homodimer (NR concentration 270 nM). Summed up: as §1
Test [4] deals with RXRa DBDmut IVT, anti-RXR (DBD mutation: RXRa K156A/R161A, NR concentration 90 nM). An outline of the steps:
as §1

For test [5], the system named is RXRa homodimer (NR concentration 180 nM). Summed up: as §1
Test [6] concerns THRa:RXRa (NR concentration 90 nM, RXRa partner concentration 90 nM). Summed up:
as §1

The test system of test [7] is THRa homodimer (NR concentration 90 nM). An outline of the steps:
as §1

Test [8] deals with VDR:RXRa (NR concentration 270 nM, RXRa partner concentration 90 nM). Summed up: as §1
Test [9] relates to VDR homodimer (NR concentration 270 nM). Summed up: as §1

On to CATCAAAGTTCAAGGTAACGTAACAGAAAGCAGC, for which the PBM binding z-score was found to be 3.8 in test [1]; 5.15 in [2]; 5.74 in test [3]; 4.51 in test [4]; 4.38 in [5]; 3.04 in test [6]. The PBM binding z-score in test [7] came out at 1.39; in test [8], 4.01; in test [9], 3.49.

For GCAGACAGGTGAAACGCAGGTAGCTCAGGGTGGC, the PBM binding z-score in test [1] is -0.0117; in test [2] it was 0.108; in test [3], -0.0233; in test [4], -0.578; in [5] it was 0.367; in [6], 0.401. The PBM binding z-score was -0.86 in [7], -0.649 in test [8] and -0.785 in [9].

Regarding ATCGAAAGGTCGTGAGGTGGGTATACAGAAAGGC, the PBM binding z-score in [1] stood at 2.93; in test [2], 4.59; in test [3], 3.86; in [4] it was 1.52; in test [5], 5.16; in test [6], 2.6. Further, the PBM binding z-score in test [7] was 0.377; in test [8] it was 3.58; in [9], 1.38.

As for TCTAGCCGGCCAGAGGGTCACTCAAGAGGTACGG, the PBM binding z-score in test [1] was 2.6; in test [2] it was 2.42; in [3] it was 2.26; in test [4], -0.0421; in test [5], 2.31; in [6] it was 1.44. The PBM binding z-score in test [7] is -0.64; in test [8], 1.41; in test [9], -0.169.

As to ATCGAAAGGTCGACTAGGTGAGTATACACCGTTT, the PBM binding z-score was 2.66 in test [1]; 4.11 in test [2]; 3.91 in test [3]; 0.992 in test [4]; 4.12 in test [5]; 2.86 in test [6]. For the same sequence, the figures for the PBM binding z-score in [7], in [8] and in test [9] were 0.0406, 3.25 and 1.09, respectively.

GCTGCTAGGTCAGGTTGGTAAGCTAACGGGTACG: the PBM binding z-score in [1] came to 2.26; in test [2], 2.6; in test [3] it was 3.55; in test [4] it was 0.418; in [5] it was 1.02; in test [6], 1.7. Besides, the PBM binding z-score in test [7] was found to be 0.477; in test [8], 0.241; in test [9], 0.193.

As to CAACCTAGGTCAAGGTCAAAGTCGGTTTGTGCCA, the PBM binding z-score in test [1] turned out to be 5.28; in test [2], 6.18; in [3], 6.82; in test [4] it was 2.98; in test [5] it was 6; in [6], 4.3. In addition, the PBM binding z-score was determined as 3.92 in test [7], 5.45 in test [8] and 4.12 in [9].

As to CTCGAAAGGTCGGTTGAGGTGAGCATACGGATAA, the PBM binding z-score in test [1] came to 2.57; in test [2], 3.04; in [3], 2.99; in test [4], 0.598; in [5], 2.33; in test [6], 5.04. For the same sequence, the PBM binding z-score in test [7] was determined as 1.56; in [9] it was 0.64.

As to TAGACTAGGTCATGGGCCAGTATACCACGCGAAC, the PBM binding z-score is 2.68 in test [1]; 3.79 in test [2]; 4.47 in test [3]; -0.0129 in test [4]; 2.96 in [5]; 2.73 in test [6]. Also, the PBM binding z-score in [7] was found to be 0.989; in [8] it was 1.76; in [9], 0.435.

Regarding GCTAGCAGGCCATTTAGGTCACTCAATGACGGGC, the PBM binding z-score in test [1] stood at 2.27; in [2], 1.47; in test [3], 1.75; in test [4], 0.101; in [5], 1; in [6] it was 2.79. In addition, the PBM binding z-score is 1.71 in [7] and 0.244 in test [9].

TAGCCTAGGTCATGGGCCAGTATACCACGCGAAC: the PBM binding z-score turned out to be 2.71 in test [1]; 4.27 in test [2]; 4.78 in test [3]; 0.316 in test [4]; 3.57 in test [5]; 2.93 in test [6]. Besides, the results for the PBM binding z-score in [7], in [8] and in test [9] were 1.3, 1.97 and 0.506, respectively.

As to ATATGTAGGTTAACGGGTCATTCAGTTTGCGCAT, the PBM binding z-score was determined as 2.84 in test [1]; 3.21 in test [2]; 2.62 in test [3]; 1.46 in test [4]; 3.46 in [5]; 2.27 in [6]. For the same sequence, the PBM binding z-score in test [7] came to 0.71; in [8], 5.16; in test [9], 2.56.

AGAATGAAGTTAAGATCAGGGAAACAGAATACAT: the PBM binding z-score is -0.296 in [1]; 0.141 in test [2]; 0.297 in test [3]; -0.544 in test [4]; 0.166 in test [5]; 0.135 in test [6]. The PBM binding z-score in [7] was -0.599; in [8], -0.31; in test [9] it was -0.0314.

CCTAGTTGGTCAAGGTCACACACGCTATAGGTAC: the PBM binding z-score worked out at 4.21 in test [1]; 4.84 in [2]; 4.85 in test [3]; 2.36 in [4]; 5 in test [5]; 4.11 in test [6]. The values for the PBM binding z-score in [7], in test [8] and in [9] were 4.42, 4.26 and 4.32, respectively.

With GCTTGTAGATCAAGGTTAACAAAGACTAAGCTAA, the PBM binding z-score amounted to 0.609 in test [1]; 0.795 in [2]; 0.37 in test [3]; 0.051 in [4]; 1.05 in test [5]; 1.49 in [6]. Further, the values for the PBM binding z-score in [7] and in [9] were -0.000318 and -0.118, respectively.

For TCGAGTAGGTTAGGCGGGGCATTCAGCCAACATA, the PBM binding z-score is 0.241 in test [1]; 0.2 in test [2]; -0.0839 in test [3]; -0.0244 in test [4]; 0.0673 in test [5]; 0.994 in test [6]. Further, the PBM binding z-score in test [7] was -0.341; in test [9], 0.0165.
